High-throughput results as filed in PubChem BioAssay.
The list is not random: actives were taken first. Their share in the collection is about 2.1%.
PfHsp90 yeast 2: growth inhibition of PfHsp90-expressing yeast, primary screen, antimalarial PfHsp90 inhibitor project, S. cerevisiae, BacTiter-Glo luminescence, single point, set 2; BacTiter-Glo ATP, 48 h; yeast lacking PDR1 and PDR3 efflux regulators; actives 0.32% (n = 310,000); inhibition, % at 9.4 µM;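 active means every replicate shows inhibition above about 80%, whatever the replicate mean, limit read from the data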;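 further: 0% = DMSO neutral controls and 100% = 20 µM radicicol positive controls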
SIRT5 inh: SIRT5 desuccinylase inhibitors, primary screen, biochemical, fluorescence imaging, single point, set 5; inhibition, % at 15 µM; actives 1.1% (n = 330,000); Purified SirT5, succinyl-peptide AMC, trypsin-coupled fluorescence; AID 652115, 2013; NAD-dependent protein deacylase sirtuin-5, mitochondrial (Homo sapiens), Q9NXA8; in the data active means inhibition above about 15%
Target sequence (Q9NXA8 whole entry, looked up): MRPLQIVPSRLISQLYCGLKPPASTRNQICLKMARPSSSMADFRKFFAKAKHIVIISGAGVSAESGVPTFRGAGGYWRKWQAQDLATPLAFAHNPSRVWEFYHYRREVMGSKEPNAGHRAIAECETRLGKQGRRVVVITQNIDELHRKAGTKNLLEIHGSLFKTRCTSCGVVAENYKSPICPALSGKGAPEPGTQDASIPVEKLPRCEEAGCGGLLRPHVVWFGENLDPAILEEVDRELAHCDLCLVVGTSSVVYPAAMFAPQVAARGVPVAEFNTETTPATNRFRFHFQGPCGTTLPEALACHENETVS
NSD2 inh: NSD2 histone methyltransferase inhibitors, primary screen, biochemical, AlphaScreen, single concentration, set 2 | inhibition, % at 12.5 µM | actives 0.54% (n = 310,000) | AID 743445, 2014 | NSD2 peptide methylation, 120 min | Histone-lysine N-methyltransferase NSD2 (Homo sapiens), O96028; in the data active means inhibition above about 50%
ARNT-TACC3 inh: disruptors of ARNT/TACC3 protein interaction, primary screen, biochemical, AlphaScreen, single concentration; AID 623870, 2012; AlphaScreen His-ARNT PAS-B/GST-TACC3 binding, luminescence; TACC3 fragment carries E629A point mutation; Transforming acidic coiled-coil-containing protein 3 (Homo sapiens), Q9Y6A5; actives 0.66% (n = 390,000); inhibition, % at 9.99 µM;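 active means mean inhibition of replicates at least 50% and at least half of replicates each reaching 50%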;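 further: 0% = complete ARNT plus TACC3 wells and 100% = ARNT alone without TACC3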
Casp6 inh: human caspase-6 inhibitors, primary screen, biochemical, VEID-R110 fluorescence, single point, set 2; purified caspase-6, Z-VEID-R110 cleavage fluorescence; inhibition, % at 12.5 µM; actives 0.53% (n = 350,000);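 active means mean inhibition across replicates at least about 35%, with every replicate also reaching that limit, limit read from the data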;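 further: 0% = median of neutral control wells and 100% = no fluorescence left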
Target sequence (P55212 24-179 limits assumed): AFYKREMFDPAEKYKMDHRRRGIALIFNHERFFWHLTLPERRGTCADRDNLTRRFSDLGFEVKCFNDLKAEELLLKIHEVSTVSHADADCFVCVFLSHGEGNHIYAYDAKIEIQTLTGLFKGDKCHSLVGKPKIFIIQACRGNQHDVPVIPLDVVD
Target sequence (P55212 194-293 limits assumed): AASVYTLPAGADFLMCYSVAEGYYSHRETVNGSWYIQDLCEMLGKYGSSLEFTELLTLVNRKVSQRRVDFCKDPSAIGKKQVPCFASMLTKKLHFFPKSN
An asterisk follows results filed as active; ? = inconclusive; . = no result shown; + = active, no number; ! = a repeat was not active.

SMILES	PfHsp90 yeast 2	SIRT5 inh	NSD2 inh	ARNT-TACC3 inh	Casp6 inh
COc1ccc(C2C3(C#N)C(N)=NC(OC)(OC)C23C#N)cc1 (stereo unspecified)	-11.1	18.3*	.	6.4	1.1
C[C@H]1CN([C@@H](C)CO)S(=O)(=O)c2ccc(-c3cccc(C#N)c3)cc2O[C@@H]1CN(C)C(=O)c1ccc(F)cc1	.	0.3	.	-1.4	0.9
CCSc1nnc(NC(=O)C2CC2c2ccccc2)s1 (stereo unspecified)	-4.2	-0.4	23.5	.	-4.0
Clc1ccc(C(c2ccccc2Cl)C(Cl)Cl)cc1 (stereo unspecified)	10.4	-1.8	.	48.2*	0.0
O=[N+]([O-])c1cccc(SSc2cccc([N+](=O)[O-])c2)c1	110.0*	0.8	-0.2	1.1	0.9
COc1ccc(NC(=O)N(C)C[C@H]2Oc3cc(C#CCC(C)C)ccc3S(=O)(=O)N([C@H](C)CO)C[C@@H]2C)cc1	.	26.1*	.	-3.0	-0.7
Cc1ccc(S(=O)(=O)Nc2cccc3c2O[C@H](CN(C)S(=O)(=O)c2ccc(C)cc2)[C@H](C)CN([C@@H](C)CO)C3=O)cc1	.	-2.0	.	.	.
CN1CCN(C(=O)C2=C[C@H](C3CCCCC3)C[C@H](OCc3ccc(CO)cc3)O2)CC1	0.3	29.7*!	.	-1.3	-0.2
C[C@@H]1CN([C@@H](C)CO)S(=O)(=O)c2ccc(/C=C/c3ccccc3)cc2O[C@H]1CN(C)Cc1ccc(C(=O)O)cc1	.	?	.	8.3	2.2
CCCC#Cc1ccc2c(c1)O[C@@H](CN(C)C(C)=O)[C@H](C)CN([C@H](C)CO)S2(=O)=O	.	7.9	.	6.3	1.6
COc1ccc(S(=O)(=O)N(C)C[C@H]2OCCCC[C@H](C)Oc3ccc(NS(=O)(=O)c4ccc(C)cc4)cc3C(=O)N([C@@H](C)CO)C[C@@H]2C)cc1	.	22.0*	.	3.4	0.9
COc1ccc2c3c([nH]c2c1)[C@H](CO)N(C(=O)C1CC1)CC31CN(C(=O)c2ccncc2)C1	.	15.2*	.	.	0.8
CC1(C)OC(=O)C(=Cc2ccc(-c3ccc(S(N)(=O)=O)cc3)o2)C(=O)O1	26.9	3.2	37.5	-0.9	53.5*
Cc1c(/C=N/NC(=O)c2cccnc2)cc(C#N)n1C	-0.3	-1.4	-5.4	-4.6	-3.8
O=[N+]([O-])c1ccc(Oc2cccc3cccnc23)c([N+](=O)[O-])c1	4.4	.	5.5	+	.
O=C(Cn1c(=O)oc2ccccc21)Nc1cccc(Cl)c1	-4.6	28.1*	-2.9	31.2	1.8
O=c1cc[nH]c2c1ccc1cccnc12	-4.0	.	.	60.7*	0.4
COc1ccc(-c2noc(CCCC(=O)NC3CCCCC3)n2)cc1OC	24.8	-4.0	-0.3	2.1	-3.7
Clc1ccc(N=c2ssnc2Cl)nc1	120.3*	2.5	18.0	-10.2	17.9
CCC(CNc1cc(OC)cc2cccnc12)NC1CCCCC1 (stereo unspecified)	12.1	2.8	79.7*	.	70.5*
O=C(C[C@H]1CC[C@@H]2[C@H](COC[C@@H](O)CN2Cc2ccccc2F)O1)NCc1ccccc1F	.	-2.4	.	-8.8	-1.1
Cc1ccc(-c2cc(C(=O)NC3CCCC3)no2)cc1	-12.6	-1.0	-3.8	-7.3	-2.3
O=C(Nc1cccc(N2C(=O)C=CC2=O)c1)c1cccs1	-123.3	0.1	-0.6	-4.2	4.8
CCS(=O)(=O)Nc1ccc2c(c1)C(=O)N(C)[C@H]1CC[C@H](CC(=O)Nc3ccc(Cl)cc3)O[C@@H]1CO2	.	-2.6	.	3.8	-0.9
O=C(C[C@H]1CC[C@H]2[C@@H](COC[C@@H](O)CN2S(=O)(=O)c2ccccc2)O1)Nc1ccc(-c2ccccc2)cc1	.	17.8*	.	7.1	0.8
SMILES	PfHsp90 yeast 2	SIRT5 inh	NSD2 inh	ARNT-TACC3 inh	Casp6 inh
Cc1nnc(SCC(=O)NC2CCCCCC2)n1N	-15.2	-7.7	-0.6	.	-16.1
Cc1ccc(NC(=O)CCC(=O)c2cccs2)cc1F	-89.7	101.4*	-6.1	-3.4	-3.5
C[C@@H]1CN([C@H](C)CO)S(=O)(=O)c2ccc(-c3cccc(F)c3)cc2O[C@@H]1CN(C)S(=O)(=O)c1ccccc1	.	16.3*	.	-4.8	-5.0
CO[C@H]1CN(C)C(=O)c2ccc(NC(C)=O)cc2OC[C@@H](C)N(C(=O)C2CCCCC2)C[C@@H]1C	.	3.1	.	-3.6	3.2
COc1ccc(S(=O)(=O)N(C)C[C@H]2Oc3cc(C#CC4CCCC4)ccc3S(=O)(=O)N([C@H](C)CO)C[C@@H]2C)cc1	.	15.1*	.	12.2	-3.8
O=C(/C=C/c1ccc([N+](=O)[O-])cc1)c1cccs1	-54.0	-0.8	24.7	2.9	-0.6
COc1cc(OC)cc(C(=O)NCC(=O)OCC(=O)/C=C2/N(C)c3ccccc3C2(C)C)c1	.	26.6*	.	-5.6	11.1
Cc1ccc(C(=O)N/C(=C\c2ccco2)C(=O)NCCCn2ccnc2)cc1	.	.	-1.9	97.7*	.
CCN1C(=O)/C(=C\c2ccc(-c3cccc(C(=O)OC)c3)o2)SC1=Nc1ccc(C(=O)O)cc1	.	-1.0	-3.1	.	-3.0
C[C@H]1CN([C@@H](C)CO)S(=O)(=O)c2ccc(C#Cc3ccccc3F)cc2O[C@H]1CN(C)C(=O)c1ccc2c(c1)OCO2	.	16.8*	.	16.9	-0.6
COCCNC(=O)C[C@H]1CC[C@@H]2[C@@H](COc3ccc(NC(=O)Nc4ccccc4)cc3C(=O)N2C)O1	.	-6.5	.	-1.7	-2.2
C[C@@H]1CCCCO[C@H](CN(C)S(=O)(=O)c2ccccc2)[C@H](C)CN([C@H](C)CO)C(=O)c2cc(NS(=O)(=O)c3ccc(Cl)cc3)ccc2O1	.	6.2	.	12.4	2.4
CC(C)C(C(=O)Nc1ccccc1)N1C(=O)c2ccccc2C1=O (stereo unspecified)	7.8	-1.6	.	9.1	-0.2
COc1ccc(NC(=O)Nc2ccc3c(c2)C(=O)N([C@H](C)CO)C[C@@H](C)[C@@H](CN(C)S(=O)(=O)c2cn(C)cn2)O3)cc1	.	-3.2	.	3.7	-2.2
C[C@@H]1CN([C@@H](C)CO)S(=O)(=O)c2ccc(C#CC3CC3)cc2O[C@H]1CN(C)Cc1ccccc1F	.	10.7	.	8.6	0.0
O=C(C[C@H]1CC[C@@H]2[C@H](COC[C@H](O)CN2Cc2cccc(F)c2)O1)NCc1cccc(F)c1	.	20.3*!	.	0.0	-2.9
CN1CCc2c(sc3c2C(=O)NC(c2ccccc2)N3)C1 (stereo unspecified)	-6.4	.	4.8	-1.8	.
